Test results taken from PubChem BioAssay (NCI).
The panel holds about 83,000 compounds, 20% with a hit somewhere; the sample as a whole holds those more often.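 96-well plates, one dose, 48 hours. Percent growth reported; active if below 10.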 Unmarked numbers belong to inactive results. Calls of active or inactive are those of the source.

How the values were obtained:
Assay in all cases: NCI-60 one-dose screen, 48 h (100 = growth as untreated, 0 = no growth, -100 = all killed)
Settings in all cases: 10 µM unless noted
[1] = test system: HT29 colon
[2] = test system: SNB-75 CNS
[3] = test system: SNB-19 CNS
[4] = test system: U251 CNS
[5] = test system: SK-MEL-5 melanoma
[6] = test system: UACC-62 melanoma
[7] = test system: LOX IMVI melanoma
[8] = test system: SK-MEL-28 melanoma
[9] = test system: SK-MEL-2 melanoma
[10] = test system: PC-3 prostate

Structure (SMILES) | growth [1] | growth [2] | growth [3] | growth [4] | growth [5] | growth [6] | growth [7] | growth [8] | growth [9] | growth [10]
O=C(c1nn(-c2ccc(Cl)cc2)cc1O)n1nc(C(F)(F)F)cc1-c1ccccc1 | 37.8% | 55.4% | 51.2% | 46.8% | 59% | 44.2% | 32.8% | 53% | 67.9% | 
COc1cc(C(=O)/C=C/c2cccnc2Nc2ccccc2)cc(OC)c1OC | -70.2% (active) | -16% (active) | -72.5% (active) | -94.8% (active) | -99.4% (active) | -84.2% (active) | -49.9% (active) | -97.5% (active) | -56.5% (active) | 
Cc1ccccc1NC(=O)c1cc2ccccc2cc1O | 111% | 76.8% | 61.9% | 25.9% | 17.8% | 14.2% |  | 38.6% | 33% | 
O=C(Nc1ccc(C2=NCCCN2)cc1)Nc1ccc(C2=NCCCN2)cc1 | 92.4% | 94.5% | 96.7% | 93.7% | 69.7% | 87.7% | 89.9% | 86.9% | 49% | 
CC1=C(C(=O)Nc2ccccc2)C(c2ccc3c(c2)OCCO3)NC(=O)N1 (stereo unspecified) | 108% | 102% | 99.6% | 105% | 101% | 101% | 94.7% | 111% | 125% | 
CCCCC1Nc2nc(SC)n(C)c(=O)c2CN(Cc2ccccc2)C1=O (stereo unspecified) | 105% | 86% | 93.7% | 92.2% | 96.4% | 85.9% | 88.6% | 122% | 90% | 
COc1ccc(-c2nc3sccn3c2-c2ccnc(S(C)(=O)=O)n2)cc1 | 89% | 61.1% | 64.2% | 94.4% | 98.9% |  | 68.8% | 43.7% | 100% | 
CC(=O)n1c2ccccc2c2ccccc21 | 105% | 97.6% | 113% | 104% | 108% |  |  | 107% | 123% | 
NC(=O)N/N=C/c1ccc(Br)o1 | 102% | 105% | 111% | 106% | 101% | 104% | 94.2% | 105% | 99.6% | 
COc1ccc(-c2cc(C(=O)Nc3nc4cc(C)c(C)cc4s3)nc3cc(-c4ccccc4)nn23)cc1OC | 93.1% | 87.9% | 108% | 111% | 110% | 107% | 95.1% | 94.4% | 113% | 
CC/C=C\C=C/C(=O)N/C=C/CC1Cc2cccc(O)c2C(=O)O1 (stereo unspecified) | 44.1% | 18.7% | 56% | 57.7% | 13% | 61.4% | 75% | 76.9% | 95.8% | 
Cc1c(C)c(N2C(=O)C=CC2=O)c(C)c(C)c1N1C(=O)C=CC1=O | 110% | 101% | 97.3% | 112% | 109% | 106% |  | 81.6% | 109% | 
Cc1ccc([N+](=O)[O-])cc1NC(=O)Nc1cccc(F)c1 | 79.8% | 90.2% | 64.1% | 64.3% |  | 71.8% | 82.4% | 108% | 86% | 
C[n+]1c2ccccc2c(NC2CCNCC2)c2[nH]c3ccccc3c21 | 2.95% (active) | 7.49% (active) | -12.4% (active) | 1.08% (active) | 7.09% (active) |  | 13.2% | 10.6% | -46.4% (active) | 
COc1ccc(-c2nn(-c3ccccc3)cc2/C=C2\SC(=S)N(CCc3ccc(O)cc3)C2=O)cc1 | 101% | 81% | 93.6% | 90.5% | 88.1% | 60.3% | 72.9% | 98.6% | 95% | 
CC(C)c1ccc(C(=O)Nc2sc3c(CN(C)C)c(O)ccc3c2C(N)=O)cc1 | 2.74% (active) | 48.5% | 84.4% | 34.3% | 88.3% | 104% | -88.3% (active) |  | 96.4% | 

Structure (SMILES) | growth [1] | growth [2] | growth [3] | growth [4] | growth [5] | growth [6] | growth [7] | growth [8] | growth [9] | growth [10]
CSC1=Nc2c(c(C)c(-c3ccccc3)n2CCCN2CCCCC2)C2=NC(=O)C[C@H](C)N12 | 21.4% | 50.3% | 20.2% | 11.8% | 9.86% (active) | 53.7% | 42.3% | 43.2% | 62.8% | 
Oc1ccc(-c2nn(-c3ccccc3)cc2-c2nc3ccccc3s2)cc1 | 112% | 101% | 93.9% | 94% | 92.3% |  | 78.4% | 117% | 135% | 
O=C(Nc1cccc([N+](=O)[O-])c1)c1cccc(C(=O)Nc2cccc([N+](=O)[O-])c2)c1 | 88.5% | -40.4% (active) | 60.3% | 31.8% | 94% | 75.1% | 67.6% | 77.2% | 63.7% | 
NC(=Nc1ccccc1)SCCCCSC(N)=Nc1ccccc1 | 94.8% | 68% | 99.3% | 72.4% | 93.7% | 66.5% |  | 96.7% | 98.5% | 
ClC1=C(Cl)C(=C2C(Cl)=C(Cl)C(Cl)=C2Cl)C(Cl)=C1Cl | 96.2% | 94.4% | 105% | 103% | 103% | 99.3% | 97.9% | 111% | 95.8% | 
O=C(C=C=Nc1ccccc1)C(=O)N=C=Cc1ccccc1 | 52.1% | 75.8% | 92.3% | 83.7% |  | 67% | -47.5% (active) | 68.2% | 49.2% | 
O=C1OCC/C1=C\OCCCO/C=C1\CCOC1=O | 105% | 97.1% | 104% | 99.6% | 105% | 91% | 98.8% | 125% | 104% | 
Cc1ccc(C=C2C(Cl)=C(Cl)C(Cl)=C2Cl)cc1 | 8.19% (active) | -11.6% (active) | -78.3% (active) | -86.3% (active) |  | -73.6% (active) | -88.7% (active) | -87.8% (active) |  | 
c1ccc2cc(C[n+]3ccn(CCCCCCCn4cc[n+](Cc5ccc6ccccc6c5)c4)c3)ccc2c1 | 10.4% | -2.59% (active) | 21.6% | 21% | -5.55% (active) | 27.3% | 40.7% |  | 23.4% | 
CCOC(=O)C(Cc1ccccc1)(C(=O)OCC)C(Br)C(=O)c1ccccc1 (stereo unspecified) | 69.7% | 73.5% | 97.5% | 88.1% | 87.2% |  | 70.4% |  | 83.5% | 
COc1cc2c(cc1OCCCCCn1c(-c3ccc(OCc4ccccc4)cc3)nc3cc(N4CCOCC4)ccc31)N=C[C@@H]1CCCN1C2=O | -13.7% (active) | 12.1% | 34.7% | -24.4% (active) | -66.7% (active) | -76.5% (active) | -29.7% (active) | -19% (active) | -40% (active) | 
COc1cc(-c2cc(C(=O)Nc3nc4ccccc4s3)nc3cc(-c4ccccc4)nn23)cc(OC)c1OC | 17.4% | 36.6% | 98.5% | 66.7% | 35.5% | 67.8% | 27.4% | 39.9% | 73.7% | 
O=C(Nc1ccc(Cl)cc1)c1cc2c(cc1O)[nH]c1ccccc12 | 1.2% (active) | 38.3% | 36.9% | 22.1% | 0.256% (active) |  | 30.4% | 38.6% | 22.3% | 
COC(=O)[C@]1(CCSC)N[C@H](c2cn(-c3ccccc3)nc2C)[C@@H]2C(=O)N(c3ccc(C)cc3)C(=O)[C@@H]21 | 99.7% | 93.3% | 97.8% |  | 115% | 102% | 97.9% | 109% | 101% | 98.1%
OC(c1cc(C(F)(F)F)nc2c(C(F)(F)F)cccc12)C1CCCCN1 (stereo unspecified) | -66.5% (active) | 33% | 53.7% |  | 61.3% | 76.6% | 11.9% | 72.1% | 56.4% | 36.7%
COC(=O)c1ccc2c(c1)nc(-c1ccc(O)c(OC)c1)n2-c1cc(C(C)(C)C)[nH]n1 | 96.3% | 111% | 101% |  | 83.6% | 88.3% | 96.8% | 118% | 92.3% | 65.8%
